Screening data deposited in PubChem by Sanford-Burnham Center for Chemical Genomics.
Shown are actives, neighbours in structure and some others; about 4% of the full set was active somewhere.
Peg3 promoter: reduces Peg3 promoter-driven luciferase expression in HeLa; AID 588405; 360,000 compounds, 1.7% hits; inhibition, % at 20 µM; HeLa PEG-Prom luciferase reporter, luminescence, overnight;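 active = inhibition of at least 50% at 20 µM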
KKLEB tox: counter-screen for CF NF-kB inhibitors: cytotoxicity | KKLEB CF airway cells viability, ATPlite luminescence, overnight; hits give low values; cells stimulated with P. aeruginosa culture filtrate | activity change (cytotoxicity), % at 5 µM | 360,000 compounds, 0.36% hits;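 active = corrected activity change at or below -50% at 5 µM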
HIF-2a block: inhibitors of HIF-2a | 786-0 RCC cells HIF-2a reporter, luciferase luminescence, overnight | 360,000 compounds, 0.72% hits | inhibition, % at 18.8 µM;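 active = inhibition of the luminescence signal of 40% or more relative to plate controls, in a single-dose primary screen at 18.75 µM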
TWEAK Fn14 block: TWEAK-Fn14 signaling inhibition. inhibition, % at 10 µM. TWEAK-stimulated Fn14 reporter cells, luciferase luminescence, 8 h. 360,000 compounds, 2% hits; in the data active = inhibition above about 50%
TROY signal inh: blocks TROY-dependent signaling in reporter cells. Q293 LMP1-TROYcd NF-kB luciferase reporter, 4 h. inhibition, % at 10 µM. 360,000 compounds, 0.98% hits. AID 1347056;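 active = compounds whose plate-normalised and pattern-corrected inhibition of the luciferase reporter signal at the single screening dose is 50% or more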
CF NFkB block: cystic fibrosis NF-kB activation inhibition; KKLEB NF-kB-GFP reporter, PAF-induced, GFP fluorescence overnight; 360,000 compounds, 0.86% hits; inhibition, % at 5 µM;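 active = at least 50% inhibition at 5 µM, scaled per plate between neutral and stimulator controls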;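 also: PAF is a Pseudomonas aeruginosa culture filtrate used as stimulus; plate controls were PAF-stimulated DMSO wells for no effect and unstimulated DMSO wells for full effect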
Numbers without * were called inactive; . = no result given.

SMILES | Peg3 promoter | KKLEB tox | HIF-2a block | TWEAK Fn14 block | TROY signal inh | CF NFkB block
CC(NC1=CC(=O)c2cccnc2C1=O)C(O)c1ccccc1 (configuration not stated) | 28 | -32 | 19 | 16 | 7 | 80*
O=[N+]([O-])/C=C\c1ccc(N2CCCC2)c(F)c1 | 101* | -12 | 46* | 13 | -1 | -21
N=C1S/C(=C\c2ccccc2F)C(=O)N1c1ccc(F)cc1 | 9 | 2 | 14 | -17 | 15 | 3
NC(=O)c1cc(S(=O)(=O)Nc2ccccc2)cs1 | 6 | 9 | 3 | 18 | 2 | -11
COc1ccc2[nH]c3c(c2c1)CCN1C(=O)C(CC(=O)NCCN2CCOCC2)C[C@H](C(=O)N2CCCCC2)[C@@]31CCc1ccccc1 (some centres not stated) | -13 | 4 | 6 | 7 | 3 | -18
COc1ccc(S(=O)(=O)N(Cc2ccccc2)c2ccccc2C(=O)N2CCOCC2)cc1 | 10 | -2 | 2 | 94* | 5 | 2
CN(C)CCOc1ccc(/C(=C(/CCCl)c2ccccc2)c2ccccc2)cc1 | 74* | 1 | -8 | -9 | 15 | 21
CC(C)Cn1c(-c2ccc(F)cc2)n[nH]c1=S | 2 | -1 | 14 | 65* | . | 8
CCc1ccc2oc(-c3ccc(OC)cc3)cc(=Nc3c(C)n(C)n(-c4ccccc4)c3=O)c2c1 | -177 | -6 | -229 | 75* | 55* | -34
O=C(CCl)N1c2ccccc2Oc2ccc3ccccc3c21 | -85 | -6 | -144 | 69* | 73* | 40
CN(Cc1ccccc1)CC(O)CN(C)Cc1ccccc1 | -17 | -2 | -7 | -19 | 3 | 13
Cc1cc(-c2ccccc2)n2ncc(-c3ccccc3)c2n1 | -61 | -30 | -46 | 89* | 74* | -4
Cc1ccc(/C=N/Nc2nc3ccccc3s2)o1 | -173 | 8 | -116 | 60* | 28 | -6
CN(c1cccc(NC(=O)c2cccc([N+](=O)[O-])c2)c1)S(C)(=O)=O | 3 | 7 | -33 | -6 | -5 | -6
C[C@H](CO)N1C[C@H](C)[C@H](CN(C)S(=O)(=O)c2ccc(F)cc2)OCc2cnnn2CCCC1=O | 2 | -2 | 17 | 102* | 7 | -20
CCC(=O)n1nc(-c2ccc(Cl)cc2)nc1SC | -176 | -1 | -215 | 77* | -31 | -1
O=C(NC(c1ccc(Cl)cc1)c1cnccn1)C1CCN(CCCc2ccccc2)CC1 (configuration not stated) | -10 | -2 | 3 | 9 | 0 | 2
COc1cc(C(=O)/C=C/c2cccnc2)ccc1O | -63 | 7 | -28 | 33 | 7 | 1
COc1cccc(NC(=O)CN(C)C(=O)c2cc(-c3ccco3)nc3ccccc23)c1 | 12 | -3 | 3 | 13 | -5 | 12
CC(C)=C1C2CCC1C(C(=O)Nc1sc(C)c(-c3ccc(C(C)C)cc3)c1C(N)=O)C2C(=O)O (configuration not stated) | 28 | -10 | 15 | 36 | 51* | 23
CCN=c1scc(-c2cccs2)n1/N=C/c1cc(OC)ccc1O | -302 | -4 | -258 | 62* | 34 | -9
O=C(Nc1cccnc1)c1cc(-c2ccc(Cl)cc2Cl)on1 | -165 | -36 | -244 | 9 | -5 | -9
CC1=C(C(=O)N(C)C)CC(CC(=O)NCCCN(C)C)C(=O)N1CCCN1CCCC1=O (configuration not stated) | 11 | 1 | 0 | 11 | 11 | -26
Cc1ccc(-c2nc3cccnc3o2)cc1NC(=O)COc1ccc(C(C)(C)C)cc1 | 58* | -3 | 13 | 59* | 55* | -17
FC(F)(F)c1ccccc1-n1c(-c2ccco2)n[nH]c1=S | -8 | 5 | -6 | 88* | 25 | 2
SMILES | Peg3 promoter | KKLEB tox | HIF-2a block | TWEAK Fn14 block | TROY signal inh | CF NFkB block
CC(C)(C)N=C1NC(=NC(C)(C)C)c2ccccc21 | 10 | -9 | -11 | 53* | -23 | -6
Cc1cccc(OCCN2CSC(=S)N(C)C2)c1 | 57* | -2 | 13 | 0 | -8 | -5
COc1cc(C=c2c3ccccc3n3c2cc(-c2ccccc2)[n+]3C)cc(OC)c1OC | 38 | -26 | -22 | 17 | 8 | 22
CCC(C)(C)C1CCC2(CC1)NC(=O)N(CC(=O)N(C)Cc1ccc3c(c1)OCCO3)C2=O (configuration not stated) | 22 | -13 | 10 | 13 | 29 | 36
CCCNC(=O)COc1ccc2c(=O)c(Oc3ccccc3F)coc2c1 | 7 | 2 | -6 | -9 | -13 | 7
O=C(CSC1=N/C(=C/c2ccc(Cl)c(Cl)c2)C(=O)N1c1ccccc1F)NC1CC1 | -34 | -14 | -5 | 61* | 18 | 18
CC(C)(C)C1CCC(OC(=O)c2cncc(Br)c2)CC1 (configuration not stated) | -80 | -1 | -29 | 74* | 71* | 9
CC(C)N1CCc2c(sc(NC(=O)c3ccc(S(=O)(=O)N4CCc5ccccc54)cc3)c2C(N)=O)C1 | 98* | -1 | 8 | 16 | 8 | -53
CN1C/C(=C/c2ccsc2)C(=O)/C(=C/c2ccsc2)C1 | 36 | 8 | 47* | 25 | -5 | -39
COc1ccc(Cc2c(C3CCCCC3)nc3ccc(Cl)cn23)c(C)c1 | -7 | -4 | 11 | 33 | 6 | 10
CC(C)[C@H]1CN=C2N(C[C@H](C)NC(=O)CCC3CCCCC3)[C@H](Cc3ccc(O)cc3)CN21 | -9 | -28 | -12 | -10 | 4 | -9
COc1ccc2nc(NC(=O)c3ccoc3C)sc2c1 | -138 | -10 | -161 | 59* | -6 | -1
COc1ccc(NC(=O)N(C)C[C@H]2Oc3cc(Br)ccc3S(=O)(=O)N([C@H](C)CO)C[C@@H]2C)cc1 | 4 | 8 | 6 | -8 | 4 | 20
CCC(=O)N1CCN(c2ccc(NC(=S)NC(=O)c3cc4ccccc4o3)cc2)CC1 | -5 | 13 | -23 | 18 | 61* | -39
O=C(O)CC1CC(O)CCC1=O (configuration not stated) | 0 | -21 | 16 | 17 | -1 | 6
CCCCCc1c(-c2ccc(Br)cc2)ncn1CCc1ccccc1OC | . | . | -19 | 2 | 0 | .
COc1cc(C)ccc1Oc1ccc([N+](=O)[O-])cc1 | -31 | 5 | -54 | -14 | -7 | 14
O=C1Nc2ccccc2C(=O)N(c2ccc3c(c2)OCCO3)C1C(=O)NC1CC1 (configuration not stated) | . | . | 5 | . | . | .
CNC(=O)/C(=C\c1cccc(Oc2ccccc2)c1)NC(=O)c1ccccc1 | 27 | 1 | 5 | -3 | -20 | -28
COc1c(Cl)cc(Cl)cc1C(=O)Nc1ccc(C(=O)O)cc1 | 5 | 5 | 10 | 22 | -5 | -1
